Whole data set: some 33,000 sequences, median “E-score (-0.5 to 0.5)” near -0.017, cut for the highest 2% near 0.3. The list comes from a sample in which the highest values are over-represented; it also holds similar and randomly drawn sequences.
Biological target: T1, Sut1 (UniProt P53032)
T1 sequence: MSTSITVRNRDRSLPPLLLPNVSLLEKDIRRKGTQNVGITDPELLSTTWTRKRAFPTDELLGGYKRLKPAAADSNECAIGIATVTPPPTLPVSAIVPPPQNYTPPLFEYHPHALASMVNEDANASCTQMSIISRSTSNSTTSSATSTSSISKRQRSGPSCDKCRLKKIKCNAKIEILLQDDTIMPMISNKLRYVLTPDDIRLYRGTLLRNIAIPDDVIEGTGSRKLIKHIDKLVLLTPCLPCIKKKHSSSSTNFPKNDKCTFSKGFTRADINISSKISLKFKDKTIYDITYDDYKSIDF
Experiment: PBM E-score (8-mer binding enrichment) (E-score (-0.5 to 0.5)); higher = stronger / more preferred TF binding
Details: protein concentration: 200 nM; construct: GST-full length
Procedure: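 Universal 'all 10-mer' protein binding microarrays (Agilent AMADID 015681) probed with GST-tagged S. cerevisiae TFs (full-length or DBD) made by in vitro transcription/translation (PURExpress), about 100-200 nM. Bound TF was detected with fluorescent anti-GST. Each ungapped 8-mer (which stands for itself and its reverse complement) is scored by the PBM enrichment score (E-score), a modified Wilcoxon-Mann-Whitney statistic from -0.5 to +0.5, computed with the Universal PBM Analysis Suite. Scale: above 0.35 generally sequence-specific binding.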

Row | Sequence | PBM E-score
1 | AAATGTAG | 0.0326
2 | AATCCGGT | 0.258
3 | TACAGCGA | -0.145
4 | CCTCGGAG | 0.446
5 | AGGTCTAA | -0.0642
6 | ATTCATAA | 0.127
7 | ATACGGAA | 0.348
8 | CACCGGAC | 0.409
9 | ATGTCCCG | 0.0332
10 | CTACACCC | -0.286
11 | ATAACTCC | 0.365
12 | CTAACTGA | 0.0767
13 | GCGGGAGC | -0.162
14 | GCGGAGCA | 0.152
15 | CTCGTTAA | 0.1
16 | ATGATTTA | 0.222
17 | AAATTATT | 0.328
18 | CTTAAAGA | 0.111
19 | CGTCCGAA | 0.125
20 | GTAATCGA | 0.0961
21 | ACGGAGCT | 0.386
22 | GGTGCAAA | 0.0509

Row | Sequence | PBM E-score
23 | AGGAGCTA | -0.155
24 | AATGGCAA | 0.0477
25 | GTTTGGTA | 0.178
26 | CTGTCCGA | 0.192
27 | ATCCGTCA | 0.0376
28 | CGATTCCG | 0.314
29 | GGGAGAAC | -0.0542
30 | GGCTCCCC | -0.226
31 | AGCCTACG | -0.109
32 | AAATTATA | 0.351
33 | GGACCGTA | -0.172
34 | CGACTTCA | 0.136
35 | AACCAACC | -0.178
36 | ATAAACTG | 0.047
37 | GTAAGAAC | 0.215
38 | CGTCCGGC | -0.0125
39 | TCGAACAA | 0.102
40 | GTCCGGCA | 0.317
41 | CACCGAAG | 0.157
42 | GAACCAGA | -0.185
43 | CGCGGAGC | 0.26
44 | AGACCAAA | 0.026

Row | Sequence | PBM E-score
45 | AATTGCGT | 0.134
46 | ATCCGCGC | -0.0272
47 | ATTTGCTC | 0.141
48 | CATAAAAA | 0.161
49 | AGTAATTG | 0.0745
50 | GTCCGAAA | 0.447
51 | CCATATAG | -0.0893
52 | GTAAAATA | 0.145
53 | ATTCATGA | -0.0184
54 | ACTCCGGG | 0.491
55 | GCGCGGAC | 0.218
56 | GCCCGCGA | -0.0595
57 | ACGGAAGA | 0.147
58 | CAATCTCC | 0.312
59 | AGGCTCCA | -0.178
60 | CTGAGTGC | -0.199
61 | ACGCATCA | -0.0138
62 | AGGACATA | -0.0903
63 | ATATACAA | 0.256
64 | AGAACCTC | -0.0985
65 | ACTCGGAG | 0.399
66 | GTGAACCA | 0.00963

Row | Sequence | PBM E-score
67 | CCGGCCGA | 0.0979
68 | AATAATAC | 0.202
69 | CTCCCGGA | 0.232
70 | CATCGAAC | -0.0517
71 | CAATTCCA | -0.032
72 | CGCCCGGA | 0.361
73 | GCGGACTA | 0.404
74 | ACCCGGAT | -0.107
75 | CCAACCAG | -0.187
76 | GCAACTAC | 0.0638
77 | CAAACTTA | 0.196
78 | GCTCCGAC | 0.267
79 | CGTTGCAG | -0.136
80 | CTCCGATC | 0.38
81 | CTTATTTA | 0.101
82 | TAAAGAAA | 0.301
83 | AATTCCGG | 0.337
84 | AAGCCAGT | -0.176
85 | AATATTAA | 0.263
86 | CTATTGAA | 0.226
87 | GGGAGCTA | -0.176
88 | CGCTCCAC | -0.012

Row | Sequence | PBM E-score
89 | GACCGGAC | 0.364
90 | GCGGAGAC | 0.183
91 | GGCCGGCC | -0.0421
92 | GACTTATA | 0.326
93 | ATTACGGG | -0.0151
94 | ACGTAACT | 0.009
95 | AACCTTTG | 0.0541
96 | GGTTCGAA | 0.14
97 | CGTCTCGA | -0.113
98 | AGATTTAA | 0.00422
99 | AGGCTACG | -0.345
100 | AAATGTAT | 0.304
101 | AGAGCGCG | -0.155
102 | GGCCCGGA | 0.305
103 | AATTCTGG | -0.0608
104 | GTCGCAAA | 0.131
105 | CGATGAGC | -0.0442
106 | ATCCGTTA | 0.275
107 | GTCCGTCA | 0.253
108 | CATAATTC | 0.0494
109 | CAAGATTA | 0.132
110 | GGCGTCGA | -0.167
